The results in this text go back to PubChem BioAssay.

Values without a mark were called inactive. Calls of active or inactive are those of the source.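 Rule for the calls, unless noted: active = compound that reduces growth-factor-driven endothelial tube area in a mixed cell culture, no cutoff stated; inactive = the rest.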 Peptide text beside a SMILES is read from it.

A short description of experiment [1]: stimulators of insulin release from INS-1E, primary screen, cell-based, 5 mM glucose, NPC library (AID 1117329;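 active = compound raises insulin release from rat beta cells at 5 mM glucose, no numeric limit stated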). The settings on record: rat INS-1E insulin secretion, at 10 µM, hits give high values.
Experiment [2] can be described thus: growth inhibition of GSK3B-pretreated HCT116 cells – cell-based, CellTiter-Glo, 0.2 to 20 µM (AID 1117336;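 active = compounds lowering colon cancer cell viability after pretreatment blocking the GSK3B kinase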). The settings on record: HCT116 viability after GSK3B inhibitor, at 20 µM, hits give high values. (In general: ATP-based viability assays read luminescence as a measure of living cells.)
Experiment [3] is described as follows: inhibition of endothelial tube formation, primary screen, imaging, VEGF stimulated, CD31 staining, tube area, NPC library (AID 1117340). The settings on record: VEGF-stimulated ADSC/ECFC co-culture, at 10 µM, hits give high values.
Experiment [4] is described as follows: GLP1 release stimulators, primary, NCI-H716, NPC library (AID 1117341;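 active = compound raises GLP1 secretion from the human gut endocrine cells, with no numeric limit stated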). As to conditions: NCI-H716 cells, at 10 µM, hits give high values.
The nature of experiment [5]: HCT116 colon cancer cell growth inhibition, primary screen, CellTiter-Glo luminescence, NPC library (AID 1117342;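 active = compounds that lower survival of HCT116 colon cancer cells in the luminescence readout, no numeric limit stated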). The settings on record: at 20 µM (top of the series).
Experiment [6] in a line: reduced SW480 viability measured with CellTiter-Glo, NPC library, primary (AID 1117343;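 active = compounds that lower viability of the colon cancer cells in the luminescence readout, with no numeric limit stated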). The settings on record: CellTiter-Glo luminescence; at 20 µM (top of the series).
Experiment [7] can be described thus: NPC library primary testing for decreased DLD-1 cell viability via CellTiter-Glo (AID 1117346;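 active = compounds that lower survival of DLD-1 colon cancer cells in the luminescence readout, no cutoff given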). As to conditions: DLD-1 viability, CellTiter-Glo luminescence; at 20 µM (top of the series).
Experiment [8] addresses 6-phosphogluconate dehydrogenase, decarboxylating (Homo sapiens) (UniProt P52209). Briefly: inhibition of human phosphogluconate dehydrogenase – biochemical, recombinant enzyme, NADPH absorbance, primary screen (AID 1159550;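 active = at least 20% inhibition of 6-phosphogluconate dehydrogenase activity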). The settings on record: recombinant 6PGD, NADPH absorbance 341 nm; at 10 µM; hits give high values.

6-phosphogluconate dehydrogenase, decarboxylating (Homo sapiens), sequence (P52209 whole entry, looked up): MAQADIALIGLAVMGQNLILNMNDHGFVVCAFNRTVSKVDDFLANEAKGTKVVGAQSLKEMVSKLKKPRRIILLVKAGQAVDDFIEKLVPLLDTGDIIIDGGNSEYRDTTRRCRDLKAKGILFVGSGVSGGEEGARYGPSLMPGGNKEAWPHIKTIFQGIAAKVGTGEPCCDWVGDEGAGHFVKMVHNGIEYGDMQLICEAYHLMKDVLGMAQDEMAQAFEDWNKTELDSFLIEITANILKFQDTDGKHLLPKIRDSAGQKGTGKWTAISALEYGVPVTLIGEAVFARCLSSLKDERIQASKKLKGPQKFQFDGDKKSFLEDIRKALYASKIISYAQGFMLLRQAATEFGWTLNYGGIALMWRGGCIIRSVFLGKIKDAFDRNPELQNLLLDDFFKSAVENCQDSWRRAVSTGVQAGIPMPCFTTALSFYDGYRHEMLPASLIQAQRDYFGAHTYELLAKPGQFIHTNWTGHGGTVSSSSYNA

As a reminder, the inhibition is the change of the read-out against control, counted positive when it falls. `C[C@@H]1C[C@H]2[C@@H]3CCC4=CC(=O)C=C[C@]4(C)[C@@]3(F)[C@@H](O)C[C@]2(C)[C@@]1(O)C(=O)COP(=O)(O)O`: the insulin secretion stimulation in experiment [1] is -6.4%. Besides, the viability decrease in experiment [2] was -4.3%. Moreover, the tube area decrease in experiment [3] was 0.7%. For the same molecule, the GLP1 secretion stimulation in experiment [4] was -2.2%. Moreover, the inhibition of viability in experiment [5] was 2.57%. In addition, the viability decrease (inhibition) in experiment [6] is 24.1%; in experiment [7] it was -4.8%. For the same molecule, the inhibition in experiment [8] was -4.39%.

As to `Nc1ccc(S(N)(=O)=O)cc1`, the insulin secretion stimulation in experiment [1] is -1.2%. Further, in experiment [2], the viability decrease was 3.9%. For the same molecule, in experiment [3], the tube area decrease is -8.1%. Moreover, the GLP1 secretion stimulation in experiment [4] was 2.3%. Further, the inhibition of viability in experiment [5] is -0.4%. Moreover, the viability decrease (inhibition) in experiment [6] is 6.8%; in experiment [7], 25.1%. The inhibition in experiment [8] was 7.71%.

On to `Cc1cc(=O)n(-c2ccccc2)n1C`, for which the insulin secretion stimulation in experiment [1] is -0.2%. Moreover, the viability decrease in experiment [2] is -26.3%. For the same molecule, the tube area decrease in experiment [3] is -3.4%. The GLP1 secretion stimulation in experiment [4] was 0.4%. For the same molecule, the inhibition of viability in experiment [5] was 1.15%. Moreover, the viability decrease (inhibition) in experiment [6] was 4%; in experiment [7], -8.2%. Besides, the inhibition in experiment [8] was 6.71%.

`COc1ccc2c(c1)c(CC(=O)OCC(=O)O)c(C)n2C(=O)c1ccc(Cl)cc1`: the insulin secretion stimulation in experiment [1] was 2.2%. In addition, the viability decrease in experiment [2] is 4.9%. The tube area decrease in experiment [3] is -5.2%. For the same molecule, the GLP1 secretion stimulation in experiment [4] was -2.5%. In addition, the inhibition of viability in experiment [5] is 12.8%. Moreover, the figures for the viability decrease (inhibition) in experiment [6] and in experiment [7] were 33.3% and 0.1%, respectively. Also, the inhibition in experiment [8] is -4.54%.

`Cc1cccc(C(=O)O)c1O`: the insulin secretion stimulation in experiment [1] was -1.9%. Moreover, the viability decrease in experiment [2] is -9.8%. Also, the tube area decrease in experiment [3] is 2.1%. For the same molecule, the GLP1 secretion stimulation in experiment [4] was 1.9%. The inhibition of viability in experiment [5] was -0.1%. In addition, the viability decrease (inhibition) in experiment [6] is 22.1%; in experiment [7], -4.5%. Besides, the inhibition in experiment [8] was 9.08%.

As to `Cc1ccsc1/C=C/C1=NCCCN1C`, the insulin secretion stimulation in experiment [1] was 0.2%. For the same molecule, the viability decrease in experiment [2] is -25.2%. Further, in experiment [3], the tube area decrease was -9.8%. For the same molecule, the GLP1 secretion stimulation in experiment [4] was -0.1%. In addition, in experiment [5], the inhibition of viability was 39.5%. In addition, the results for the viability decrease (inhibition) in experiment [6] and in experiment [7] were 90.9% (active) and 87.6% (active), respectively. Also, the inhibition in experiment [8] was 5.11%.

For the molecule `CCC(=O)O[C@H]1[C@H](O[C@@H]2[C@@H](C)[C@H](O[C@H]3C[C@@](C)(OC)[C@@H](O)[C@H](C)O3)[C@@H](C)C(=O)O[C@H](CC)[C@@](C)(O)[C@H](O)[C@@H](C)C(=O)[C@H](C)C[C@@]2(C)O)O[C@H](C)C[C@@H]1N(C)C`, the insulin secretion stimulation in experiment [1] was -1.7%. Further, the viability decrease in experiment [2] was -28.1%. For the same molecule, the tube area decrease in experiment [3] is 5.5%. The GLP1 secretion stimulation in experiment [4] was -0.1%. Further, the inhibition of viability in experiment [5] is 3.15%. In addition, the results for the viability decrease (inhibition) in experiment [6] and in experiment [7] were 13.9% and -12.4%, respectively. The inhibition in experiment [8] was 1.5%.

Turning to `CCCCCCc1ccc(O)cc1O`, the insulin secretion stimulation in experiment [1] is 9.8%. In addition, in experiment [2], the viability decrease was 65.4% (active). The tube area decrease in experiment [3] is 30.7%. In addition, in experiment [4], the GLP1 secretion stimulation is 4.2%. Besides, the inhibition of viability in experiment [5] is 41.8%. Moreover, the figures for the viability decrease (inhibition) in experiment [6] and in experiment [7] were 84.1% (active) and 56.2% (active), respectively. Besides, the inhibition in experiment [8] was -8.5%.

As for `CN(C)CCC(c1ccccc1)c1ccccn1` (centres undefined), in experiment [1], the insulin secretion stimulation was 1.3%. Also, in experiment [2], the viability decrease was -40.9%. Also, the tube area decrease in experiment [3] was 1.9%. In experiment [4], the GLP1 secretion stimulation was 1.5%. Also, the inhibition of viability in experiment [5] is 3.55%. The figures for the viability decrease (inhibition) in experiment [6] and in experiment [7] were 12.1% and -7.2%, respectively. Besides, the inhibition in experiment [8] was -0.335%.

In the case of `NC(N)=NS(=O)(=O)c1ccc(N)cc1`, in experiment [1], the insulin secretion stimulation is -1.4%. For the same molecule, the viability decrease in experiment [2] was 7.4%. Besides, in experiment [3], the tube area decrease was -2.9%. For the same molecule, the GLP1 secretion stimulation in experiment [4] is 0.9%. Further, the inhibition of viability in experiment [5] is -10.1%. Further, the viability decrease (inhibition) in experiment [6] was 54.6% (active); in experiment [7], 5.6%. Moreover, the inhibition in experiment [8] was -6%.

As to `CC(=O)Oc1cccc(O)c1`, the insulin secretion stimulation in experiment [1] is 2.6%. For the same molecule, the viability decrease in experiment [2] is 0.4%. Also, the tube area decrease in experiment [3] was 20.9%. In experiment [4], the GLP1 secretion stimulation was 1.4%. The inhibition of viability in experiment [5] was 3.03%. The viability decrease (inhibition) in experiment [6] was 29.4%; in experiment [7], -7.4%. The inhibition in experiment [8] is 8.3%.

As to `Cc1onc(-c2ccccc2)c1C(=O)N[C@@H]1C(=O)N2[C@@H]1SC(C)(C)[C@@H]2C(=O)O`, in experiment [1], the insulin secretion stimulation was 6.3%. Moreover, the viability decrease in experiment [2] is 0.4%. The tube area decrease in experiment [3] was -1.6%. Also, the GLP1 secretion stimulation in experiment [4] is -3.6%. The inhibition of viability in experiment [5] is 5.3%. The viability decrease (inhibition) in experiment [6] is -4.9%; in experiment [7], -3.8%. The inhibition in experiment [8] is 8.76%.

For `COC(=O)[C@H](Cc1ccccc1)NC(=O)[C@@H](N)CC(=O)O` (H-Asp-Phe-OMe), the insulin secretion stimulation in experiment [1] is 2.8%. The viability decrease in experiment [2] was -0.5%. In addition, in experiment [3], the tube area decrease was 6.5%. The GLP1 secretion stimulation in experiment [4] is 0.8%. For the same molecule, the inhibition of viability in experiment [5] was 5%. The viability decrease (inhibition) is -6.8% in experiment [6] and 9.55% in experiment [7]. Further, the inhibition in experiment [8] was 10.8%.
